Reference: PubChem BioAssay
Activity calls are given as the source filed them.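 Rule for the calls, unless noted: active = NADPH fluorescence slope more negative than the mean of all samples by about 3 SD, 99.7% confidence; inactive = the rest.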

Legend:
[1] = inhibitors of TNFa-induced NFkB p65 translocation, primary screen, imaging, HUVEC, MLSMR starter and 10KST1 sets (AID 438;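 active = inhibition above 20% together with a positive visual image hit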;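 note: compound added about 3h40 before a 20 min TNFalpha stimulation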;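 for inhibition: signal is the nuclear over cytoplasmic p65 intensity ratio per well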); details: HUVEC TNFa-induced p65 nuclear translocation; cell count: measured here: nuclei count (cytotoxicity indicator), at 2.08 µM; inhibition: at 2 µM, stronger effect = higher value, 0% TNFa-plus-vehicle, 100% no-TNFa wells
[2] = reduction of polyQ htt aggregates in cells – imaging, exon1htt(103Q)mCFP cells, high-content imaging, primary screen (AID 483;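 active = visual image review flags a hit and inhibition of aggregation exceeds 20%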;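 note: compound exposure lasted 3 days before fixation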;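 for nuclei count: percent of the per-plate median nuclei count of sample wells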); details: exon1htt(103Q)mCFP cell line, aggregate imaging, at 2 µM; inhibition of aggregation: stronger effect = higher value; nuclei count: measured here: cell count, toxicity
[3] = endothelial E-selectin expression blockers – imaging, HUVEC, immunofluorescence, MLSMR starter and 10KST1 sets, primary screen (AID 487;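 active = visually confirmed hit in the image check and inhibition above 20%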;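 for inhibition: signal is fraction of cell area covered by stained E-selectin grains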;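 for nuclei count: 100% = median nuclei count of all wells on the same plate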); details: HUVEC TNFalpha-induced E-selectin immunofluorescence imaging, at 2 µM; inhibition: stronger effect = higher value; nuclei count: measured here: cell number, toxicity
[4] = biological target: Voltage-gated potassium channel subunit beta-2 (Rattus norvegicus) (UniProt P62483); experiment: inhibitors of rat Kvbeta2 reductase activity – biochemical, NADPH fluorescence, primary screen (AID 622;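 active = fluorescence slope higher than the sample average by over 3 SD, cut at about -0.22 in these data, passing the limit was not always enough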;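 note: slope of raw intensity against log time taken from 70 to 1610 s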); details: recombinant KvBeta, 4-cyanobenzaldehyde reduction, at 10 µM, stronger effect = higher value
[5] = biological target: Voltage-gated potassium channel subunit beta-2 (Rattus norvegicus) (UniProt P62483); experiment: enhancers of rat Kvbeta2 NADPH turnover – biochemical, NADPH fluorescence, primary screen (AID 623); details: Recombinant KvBeta, NADPH fluorescence decrease slope, 10 min; at 10 µM; stronger effect = lower value;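 note: fluorescence intensity change per second fitted from 20 to 320 s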
[6] = biological target: Alpha-2C adrenergic receptor (Homo sapiens) (UniProt P18825); experiment: compounds altering alpha2C-coupled GIRK flux – cell-based, HEK293 alpha2C/GIRK1/2, thallium flux, primary screen (AID 624;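 active = fluorescence slope after compound addition differing from the mean of all screened samples at 99.7% confidence, in either direction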;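 note: slope of fluorescence ratio to pre-addition baseline per second over 15 to 24 s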); details: thallium flux BTC fluorescence, at 10 µM, actives lie on both sides
[7] = blockers of RIG-like receptor reporter activation – cell-based, Sendai virus stimulus, luciferase, 10K MLSCN set, TLR/RLR signaling modifier project, primary screen (AID 602276;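 active = inhibition at or above 50% at 10 µM; inactive = inhibition below 50%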;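 note: firefly luciferase from ISG56 promoter only with Renilla not read in this screen; 0% = Sendai virus plus DMSO and 100% = medium plus DMSO without virus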); details: HEK293 RL24 IRF3 luciferase reporter, at 10 µM, stronger effect = higher value
[8] = TLR3 IRF3 reporter activation blockers – cell-based, poly I:C stimulus, luciferase, 10K MLSCN set, primary screen (AID 602277;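 active = inhibition of the reporter signal at or above 50%; inactive = inhibition below 50%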); details: HEK293-TLR3 RL24 IRF3 luciferase reporter, at 10 µM, stronger effect = higher value

Sequence of Alpha-2C adrenergic receptor (Homo sapiens) (P18825 whole entry, looked up): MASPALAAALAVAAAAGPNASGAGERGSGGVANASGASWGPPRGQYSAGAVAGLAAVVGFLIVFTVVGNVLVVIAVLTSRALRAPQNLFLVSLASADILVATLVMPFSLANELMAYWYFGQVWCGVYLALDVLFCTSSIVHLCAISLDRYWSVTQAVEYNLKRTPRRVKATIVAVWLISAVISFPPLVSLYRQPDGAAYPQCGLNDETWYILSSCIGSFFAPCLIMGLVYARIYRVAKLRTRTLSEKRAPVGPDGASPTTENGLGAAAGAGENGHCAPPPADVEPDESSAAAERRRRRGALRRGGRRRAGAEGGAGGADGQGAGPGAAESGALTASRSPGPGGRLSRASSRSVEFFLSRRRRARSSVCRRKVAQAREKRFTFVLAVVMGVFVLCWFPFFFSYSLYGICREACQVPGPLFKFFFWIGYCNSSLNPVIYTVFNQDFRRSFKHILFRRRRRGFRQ
Sequence of Voltage-gated potassium channel subunit beta-2 (Rattus norvegicus) (P62483 whole entry, looked up): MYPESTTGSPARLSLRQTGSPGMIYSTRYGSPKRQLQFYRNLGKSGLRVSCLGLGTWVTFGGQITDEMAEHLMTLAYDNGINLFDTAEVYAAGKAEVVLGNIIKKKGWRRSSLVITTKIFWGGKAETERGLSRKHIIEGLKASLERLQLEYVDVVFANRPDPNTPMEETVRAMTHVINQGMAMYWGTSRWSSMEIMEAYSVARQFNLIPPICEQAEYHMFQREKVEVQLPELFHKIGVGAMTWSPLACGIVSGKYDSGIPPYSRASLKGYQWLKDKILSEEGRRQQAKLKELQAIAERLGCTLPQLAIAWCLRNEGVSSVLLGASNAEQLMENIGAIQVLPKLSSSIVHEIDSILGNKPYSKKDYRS

| Compound | cell count [1] | inhibition [1] | inhibition of aggregation [2] | nuclei count [2] | inhibition [3] | nuclei count [3] | fluorescence slope [4] | NADPH fluorescence slope [5] | slope [6] | inhibition [7] | inhibition [8] |
| --- | --- | --- | --- | --- | --- | --- | --- | --- | --- | --- | --- |
| CCOc1ccc(-n2cc(C(=O)N3CCN(C)CC3)c3cc(OC)c(OC)cc3c2=O)cc1 | 393 | 8.8% (inactive) | 0.2% (inactive) | 99.4% | -54.1% (inactive) | 121% | -0.524 (inactive) | 1.6e-05 (inactive) | 0.007 (inactive) | -29.8% (inactive) | -2.36% (inactive) |
| COC(=O)C1=C(C)NC(=O)C1(Nc1ccc(Cl)cn1)C(F)(F)F (stereo not drawn) | 324 | 1.8% (inactive) | 3.9% (inactive) | 95.1% | -63.7% (inactive) | 125% | -0.317 (inactive) | -1.2e-05 (inactive) | 0.00613 (inactive) | 13.8% (inactive) | 32.2% (inactive) |
| C=CCn1c(SCC(=O)c2cc(C)n(C(C)COC)c2C)nc2sc(C)c(C)c2c1=O (stereo not drawn) | 357 | 3% (inactive) | -8.9% (inactive) | 99.9% | -1.2% (inactive) | 100% | -0.459 (inactive) | 1e-05 (inactive) | 0.00515 (inactive) | 7.26% (inactive) | 22.9% (inactive) |
| C=CCn1c(-c2cccs2)nc2nc3ccccc3nc21 | 546 | -5.4% (inactive) | -7.5% (inactive) | 90.1% | -77.5% (inactive) | 141% | -0.602 (inactive) | 4.4e-06 (inactive) | 0.0057 (inactive) | -3.42% (inactive) | 2.94% (inactive) |
| CCCc1nnc2n1N=C(c1ccc(OC)c(OC)c1)CS2 | 321 | -12.4% (inactive) | -0.1% (inactive) | 83.3% | 12.3% (inactive) | 99.3% | -0.584 (inactive) | -5.6e-05 (inactive) | 0.00347 (inactive) | 16.9% (inactive) | 37.3% (inactive) |
| O=C(Nc1ccc(OC(=O)c2ccco2)cc1)c1ccco1 | 239 | -2.2% (inactive) | -7.4% (inactive) | 92% | 10.8% (inactive) | 101% | -0.442 (inactive) | -1e-05 (inactive) | 0.00563 (inactive) | 4.1% (inactive) | -1.78% (inactive) |
| C=CCNC(=O)CSc1nc2sc(C)c(C)c2c(=O)[nH]1 | 590 | -3.4% (inactive) | 13.2% (inactive) | 91.2% | 5.1% (inactive) | 112% | -0.556 (inactive) | -3.3e-05 (inactive) | 0.00731 (inactive) | 9.71% (inactive) | 21.7% (inactive) |
| CCCCOC(=O)CN1C(=O)c2ccc(C(=O)OCCCC)cc2C1=O | 619 | -4.1% (inactive) | -4.5% (inactive) | 36.7% | -48.1% (inactive) | 88.2% | -0.486 (inactive) | -2.2e-05 (inactive) | 0.00602 (inactive) | -2.49% (inactive) | 26% (inactive) |
